# Compound activity (PubChem)
# PKA-R1A activ: activators of PKA-R1A complex; PKA-R1A dissociation, Cy5-IP20 fluorescence polarization; scaled: DMSO 0%, 113 µM cGMP 100%; P00514+P68181; activation, % at 11.4 µM; 340,000 compounds, 0.083% hits;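 active = percent activation above the mean of all tested compounds plus 3 SD, cut at about 19% in these data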;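 note: higher means more PKAc released from R1A so a rise in polarization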
# MsrA act: activates bovine MsrA enzyme; 360,000 compounds, 0.3% hits; activation, % at 10.6 µM; purified bovine MsrA, absorbance read-out; AID 602163; in the data active = activation above about 7.5%;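 note: 0% = vehicle and 100% = reference activator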
# MsrA inhibitor: inhibits bovine methionine sulfoxide reductase A. purified bovine MsrA, absorbance read-out. inhibition, % at 15.5 µM. 360,000 compounds, 0.75% hits. AID 651718;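 note: 0% = vehicle wells with enzyme and 100% = reference inhibitor wells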
# PKA-R2B act: activates the human PKA-R2B holoenzyme complex. P22694+P31323. PKA-R2B holoenzyme dissociation, Cy5-IP20 fluorescence polarization; R2B truncated from residue 108, S112A mutant; 0% DMSO only, 100% 113 µM cGMP. activation, % at 11.4 µM. 340,000 compounds, 0.079% hits. AID 504700;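 active = activation above a cutoff set at the mean over all compounds plus 3 SD, cut at about 18% in these data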;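 note: higher means more holoenzyme dissociation and a rise in polarization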
# Target sequence (P31323 whole entry, looked up, other chains not shown, the tested form may be a part): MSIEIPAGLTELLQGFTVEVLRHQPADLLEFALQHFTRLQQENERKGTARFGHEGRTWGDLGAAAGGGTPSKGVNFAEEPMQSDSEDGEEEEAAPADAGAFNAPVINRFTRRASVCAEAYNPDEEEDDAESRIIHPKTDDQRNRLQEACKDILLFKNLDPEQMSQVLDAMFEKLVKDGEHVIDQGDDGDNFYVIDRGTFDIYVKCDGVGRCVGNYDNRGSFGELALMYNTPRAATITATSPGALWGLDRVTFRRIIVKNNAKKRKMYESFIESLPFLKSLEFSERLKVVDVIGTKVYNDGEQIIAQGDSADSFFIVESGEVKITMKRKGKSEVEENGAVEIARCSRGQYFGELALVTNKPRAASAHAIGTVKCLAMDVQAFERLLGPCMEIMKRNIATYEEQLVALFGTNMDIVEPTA
# MsrA inh confirm: confirmation of bovine MsrA inhibitors. AID 651822. 2,300 compounds, 41% hits. shares compounds with MsrA inhibitor. purified bovine MsrA, absorbance read-out. inhibition, % at 15.5 µM;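 note: coupled to thioredoxin reductase with NADPH and selenocystamine and DMSO as substrate; 0% = vehicle only and 100% = full effect of reference inhibitor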
# Numbers without * were called inactive; x = no result shown. A selection: hits, their analogues and other compounds. The true share with any hit is near 1.1%. Cut-off read from the data, not from the text of the source, unless noted: active = inhibition above about 4.5%; inactive = the rest.
SMILES,PKA-R1A activ,MsrA act,MsrA inhibitor,PKA-R2B act,MsrA inh confirm
COC(=O)c1cc2c(c3c4cc(C)ccc4n(S(=O)(=O)c4ccc(OC)cc4)c13)C(=O)N(Cc1ccc(C(F)(F)F)cc1)C2,x,x,1,x,x
Cc1ccc(S(=O)(=O)Oc2ccccc2[N+](=O)[O-])cc1,6,-1,0,-6,x
CCN1CCc2c(C#N)c(N3CCCCC3)nc(N3CCOCC3)c2C1,-20,-6,4.8*,-18,2
C#CCOC(=O)/C(=C/C=C/c1ccccc1)NC(=O)c1ccccc1,-9,-6,5.2*,-11,3
CCCOc1c(OC)cccc1C1CC(=O)Nc2cc3c(cc21)OCCO3 (centres undefined),-11,-4,0,-2,x
COC(=O)[C@]12C[C@H](CC(=O)NCC34CC5CC(CC(C5)C3)C4)C(=O)N(Cc3ccc4c(c3)OCO4)C1=C[C@H](COCc1ccccc1)O[C@@H]2C,x,x,1,x,x
Cc1sc(NC(=O)C2CSC3(C)CCC(=O)N23)nc1-c1ccc(F)cc1 (centres undefined),-12,-5,0,-4,x
CNS(=O)(=O)c1cccc(C(=O)OCC(=O)c2cc3ccccc3o2)c1,-12,-4,24*,-15,19*
COc1ccc(/C=N/Nc2cc(=O)n(C)c(=O)n2C)cc1OC,-13,-8,4.7*,6,4.7*
COc1cc(C2C(C#N)=C(N)OC3=C2C(=O)CCC3)cc2c1OCO2 (centres undefined),-21,-4,3,6,x
CCOC(=O)c1cc(C(C)=O)c(=O)n(C)c1N,-2,-5,5.9*,3,4.8*
Cc1ccc(S(=O)(=O)Nc2nc3c(s2)C(=O)CC(C)(C)C3)cc1,0,-12,6.7*,-2,3
O=C(CN1C(=O)S/C(=C\C=C\c2ccccc2)C1=O)Nc1ccc(C(=O)O)cc1,-12,-11,6.6*,-10,4
COc1ccccc1-c1cc(C(F)(F)F)nc(N2CCOCC2)n1,-2,-3,12*,7,13*
CCC(C)[C@H](NC(=O)N1CC(=O)Nc2ccccc21)C(=O)N1CCC(C(=O)O)CC1 (some centres undefined),-2,-8,0,3,x
CCCCOCCCNC(=O)C[C@H]1C[C@@]2(C(=O)OC)C(=C[C@H](C(C)(C)C)O[C@@H]2C)N(CCC2=CCCCC2)C1=O,x,x,1,x,x
COC(=O)c1cc2c(c3c4cc(C)ccc4n(S(=O)(=O)c4ccc(OC)cc4)c13)C(=O)N(C)C2,x,x,1,x,x
Cc1ccc(/C=N/NC(=O)c2ccccn2)s1,-2,-3,4.9*,4,5.2*
COc1cc2c(cc1OC)/C(=C/C(C)=O)OC2,x,x,6.9*,x,4
Cc1ccc(N(C)S(=O)(=O)c2c[nH]c3ccc([N+](=O)[O-])cc23)cc1,-7,-1,5.8*,4,2
O=C1NC(=S)N/C1=C/c1cccn1-c1ccc([N+](=O)[O-])cc1,6,-10,5.1*,9,1
CC1CN(c2ncc(/C=N/NC(=O)c3ccccc3O)s2)CC(C)O1 (centres undefined),-3,-5,6.4*,-4,5.7*
CC(=O)Nc1ccc(/C=N/NC(=S)NC(C)C)cc1,-16,-1,8.9*,-11,4
COC(=O)/C=C1\OCc2cc(OC)c(OC)cc21,x,x,3,x,x
COC(=O)c1sc(S(=O)(=O)Nc2ccc(C)c(C)c2)c(C(=O)OC)c1C,-1,-11,6.1*,-11,5.7*
SMILES,PKA-R1A activ,MsrA act,MsrA inhibitor,PKA-R2B act,MsrA inh confirm
N#C/C(=C/Nc1ccccc1C(=O)O)C(N)=O,-2,-9,5.8*,-1,6.8*
C[C@@H]1ON(C)[C@H]2C[C@H]3c4[nH]c5c(-c6cccc(Cl)c6)cccc5c4CCN3C(=O)[C@@H]12,x,x,1,x,x
CN(C)c1ccc(/C=N/NC(=O)c2ccc(CN3CCOCC3)cc2)cc1Br,x,-14,2,x,x
CCCCc1cc(=O)oc2cc(C)cc(OC(C)C(=O)NCc3ccccn3)c12 (centres undefined),-4,-3,6.4*,1,0
C[C@@H]1CN(c2ccc(N3CCNC[C@H]3C)cc2C#N)CCN1Cc1ccccc1,x,x,-1,x,x
COC(=O)[C@]12C[C@H](CC(=O)NCc3ccc(OC)c(OC)c3)C(=O)N(CCc3ccc(OC)c(OC)c3)C1=C[C@H](C(C)(C)C)O[C@@H]2C,x,x,0,x,x
COc1cc([N+](=O)[O-])ccc1NC(=S)NNC(=O)c1ccc2c(c1)OCO2,-4,2,4.7*,-6,3
CC(=O)N(C)c1ccc(N=Nc2ccc3ncccc3c2)cc1,-22,-3,5.3*,1,4.9*
Cc1cc2c(c(C)c1CCO)C(=O)[C@H](C)C2,-3,-7,-1,1,x
O=C(Cc1cn(Cc2ccccc2)c2ccccc12)Nc1ccc(Nc2cccnc2)cc1,x,x,1,x,x
